Experimental findings from PubChem BioAssay AID1578 (Sanford-Burnham Center for Chemical Genomics, 2009) are described below.

The inhibition is the relative decrease from the control value, in per cent.

Out of some 290,000 compounds screened, about 3,000 (1%) were called active. Many of the other results were omitted from the sample, so actives are more common in it than they were. A number with no mark means an inactive call. Cut-off read from the data, not from the text of the source: active = inhibition mostly above about 36% (no sharp cut-off); inactive = mostly below about 34%.

The experiment can be described thus: inhibition of NOD1-driven NF-kB reporter – cell-based, luminescence, uHTS, primary screen (AID 1578).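 Note: HEK-293T reporter cells stimulated with the NOD1 agonist gamma-tri-DAP.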 To be noted: NOD1-driven NF-kB luciferase reporter cells, at 4 µM, active compounds read high.
In the case of `O=C(NC1CCCC1)c1ccc(Cl)c(S(=O)(=O)N2CCCCC2)c1`, the inhibition was 10.6%.
In the case of `CCCCNc1c([N+](=O)[O-])c(=O)n(C)c2ccccc12` it was -21.6%.
In the case of `C#CCSc1ncc(S(=O)(=O)c2ccccc2)c(=O)[nH]1` it was 7.6%.
Then `Cc1nnn(C23C[C@@H]4C[C@@H](CC(C(=O)N5CCN(c6ccccc6)CC5)(C4)C2)C3)n1`, with -7%; and `COc1ccc(N(CC(=O)NCc2ccccc2)S(=O)(=O)c2c(C)nn(C)c2C)cc1`, with -15.5%.
For `O=C(NNC1=C(C(=O)C(F)(F)F)CCC1)c1ccc(Cl)cc1`, the inhibition is 19.2%.
In the case of `COc1ccc2[nH]c(=O)c(CN(Cc3cccnc3)C(=S)NCC3CCCO3)cc2c1` (stereo unspecified) it was -30.3%.
Take `NNC(=O)CCN1CCN(Cc2ccccc2)CC1`: the inhibition is 45.4% (active).
As to `O=C(CCc1nc(-c2ccc(Cl)cc2)no1)NC1CCCCC1`, the inhibition was -5.8%.
Consider `CN(C)C(=O)CN1C(=O)NC2(CCCc3ccccc32)C1=O` (stereo unspecified), for which the inhibition was -1.9%.
In the case of `Cc1nn(C)cc1/C=C/C(=O)c1cccs1`, the inhibition was 112% (active).
In the case of `O=C(Nc1nc(-c2nc3ccccc3s2)cs1)c1ccc(S(=O)(=O)N2CCOCC2)cc1` it was 47.5%; in that of `COC(=O)CS(=O)(=O)c1cc(Br)cc2c1N(C(C)=O)CC2`, -37.1%; in that of `CCOC(=O)c1cnc2ccc(C(=O)OC)cc2c1Nc1ccc(C(=O)O)cc1`, -16.9%.
Take `CC(C)N1CCC(N2CCN(Cc3nc4ccccc4s3)CC2CCO)CC1` (stereo unspecified): the inhibition is -1.8%.
Then `COc1ccc(-c2cc(C(=O)NCC3CCCO3)c3cc(C(C)C)ccc3n2)cc1` (stereo unspecified), with -1.8%; and `N#CN=C(c1ccccc1)c1ccccc1`, with -20.8%.
Then `O=C(c1ccc(N2CCCC2=O)cc1)N1CCN(c2ccc(Cl)cc2)CC1`, with -4.5%.
Turning to `CCc1cc2c(=O)[nH]c(-c3ccncc3)nc2s1`, the inhibition is 29.8%.
For the molecule `COc1ccc2c(CC(=O)Nc3ccccc3N3CCOCC3)coc2c1`, the inhibition is 16.3%.
In the case of `NC(=S)NN=C1c2cc(OCCN3CCOCC3)ccc2-c2ccc(OCCN3CCOCC3)cc21` it was 42.8% (active).
In the case of `N#CC(c1nc2ccccc2nc1OCCO)S(=O)(=O)c1ccccc1` (stereo unspecified) it was -3.6%; in that of `CCC/C(O)=C1\C(=O)CCCC1=NCCc1c(C)[nH]c2ccc(C)cc12`, -7.7%; in that of `O=C(O)c1cc(=O)n(Cc2ccccc2)c(=O)[nH]1`, -11.6%.
Then `COc1ccc(CNC(=O)C(c2ccc(C)o2)N(Cc2cccs2)C(=O)Cc2cccs2)cc1` (stereo unspecified), with 68.3% (active); and `CCc1ccc(C(=O)c2cncc(Br)c2)cc1`, with -3.9%.
As to `Cc1ccc(Sc2ccc(NC(=O)CCl)cc2)cc1C`, the inhibition was 21.2%.
Consider `COc1ccc(C(=O)N/N=C/C(Br)=C/c2ccccc2)cc1`, for which the inhibition was 26.8%.
Then `O=C(c1cncc(Br)c1)N1CCc2ccccc2C1`, with 80.2% (active); and `CCOC(=O)c1sc2ccccc2c1OC(=O)c1ccccc1`, with 38.2%; and `CCOc1ccc(-c2c(C(=O)N/N=C/c3ccco3)nnn2-c2nonc2N)cc1`, with -7.1%.
Then `O=C(c1ccc(S(=O)(=O)Cc2ccccc2Cl)c([N+](=O)[O-])c1)N1CCOCC1`, with 13.5%; and `O=C(Nc1cc(S(=O)(=O)N2CCOCC2)ccc1N1CCOCC1)C1CCCO1` (stereo unspecified), with -32.9%; and `Cc1cc(C)cc(N(C(=O)c2csnn2)C(C(=O)NC(C)(C)C)c2cccs2)c1` (stereo unspecified), with 10.5%.
Turning to `COc1ccc(C(=O)/C=C/C(=O)N(CC(=O)NC2CCCCC2)Cc2cccs2)c(O)c1`, the inhibition was 36.2%.
In the case of `O=c1[nH]cnc2cc(-c3ccc(Br)cc3)sc12` it was -63.3%.
Then `COc1ccc(C(=O)C[n+]2ccc3ccccc3c2C)cc1`, with -2.3%.
Then `Nc1ccc(-c2ncc(-c3ccccc3)o2)cc1`, with 46.7% (active); and `CCC(C)(C)c1ccc(OCCCC[n+]2ccc(C)cc2)c(C(C)(C)CC)c1`, with 43.7%; and `O=C(c1cnsn1)N1CCC(CO)(Cc2ccc(Cl)cc2)CC1`, with -10.4%.
For the molecule `COc1ccc2cc(C(=O)/C=C/c3cc(OC)c(OC)c(OC)c3)ccc2c1`, the inhibition was 52.7%.
In the case of `COc1ccc(Nc2nc(-c3ccc(OC)cc3)cs2)cc1` it was -34.6%; in that of `COc1ccc2nc(NC(C)=O)sc2c1`, -12.9%; in that of `COc1cc(-c2cc(C(=O)Nc3ccc(O)cc3)c3ccccc3n2)cc(OC)c1OC`, 6.4%.
As for `CC(C)C[C@H](NC(=O)c1nc[nH]c1C(=O)NCc1ccccc1)C(=O)OC(C)(C)C`, the inhibition is -11.1%.
Then `CCN(CC)CC(=O)Nc1cccc(S(=O)(=O)N2CCCC2)c1`, with -15.1%; and `Cc1cc(C)n(C(=O)CNC(=O)c2ccccc2Br)n1`, with -28.7%; and `O=C(O)Cc1sc(-c2ccccc2)nc1-c1ccccc1`, with -9.7%.
In the case of `CCCCc1nn2c(N)c(/C=C3\C=Nc4ccccc43)c(=O)nc2s1` it was 79.1% (active).
Then `O=C(Cn1c(C(F)(F)F)nc2ccccc21)N1CCCC1`, with -9.5%; and `C=CCOc1c(CNC2CCCC2)cc(Cl)cc1OC`, with -19.3%.
For the molecule `Fc1ccc(C2=NN(c3ccccc3)C(c3ccco3)C2)cc1` (stereo unspecified), the inhibition is 4%.
In the case of `CCC(O)(CC)C(=O)NN(C(=O)CCl)c1ccccc1` it was -63.3%.
For the molecule `CC(C)(C)OC(=O)CN1c2cccc3cccc(c23)S1(=O)=O`, the inhibition was -5.8%.
In the case of `Cc1cc2c(c(=O)n1Cc1cccnc1)C(c1cccs1)C(C#N)=C(N)O2` (stereo unspecified) it was 7%; in that of `CC(=O)c1c(O)ccc2c(-c3ccccc3)cc(=O)oc12`, 13.4%; in that of `CCCCCN1C=CC(=C2C(=O)c3ccccc3C2=O)C=C1`, 93.3% (active).
Then `CC1=CC(C)(C)Nc2ccc(OC(=O)c3cccnc3)cc21`, with 34.3%.
Then `COc1ccc(C(=O)C2CCCN(Cc3cc(C)c(O)c(C)c3)C2)c(OC)c1` (stereo unspecified), with 110% (active); and `Cc1nn(Cc2cccc(C(=O)Nn3cc([N+](=O)[O-])cn3)c2)c(C)c1[N+](=O)[O-]`, with 0.9%.
For `N=c1c2c(n(Cc3ccc(F)cc3)c3c1CCC3)CCCC2`, the inhibition is 22.1%.
